These results are taken from PubChem BioAssay (NCATS).

The target of experiment [1] is Peroxisome proliferator-activated receptor gamma (Homo sapiens) (UniProt P37231). The experiment is described as follows: qHTS assay for small molecule agonists of peroxisome proliferator-activated receptor gamma signaling (AID 588536; active = well fitted curve in the direction sought with a large enough effect in the signal ratio, with a control signal flat, not every such curve was filed as active; the % refers to the signal ratio;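 note: 0% = DMSO basal wells and 100% = rosiglitazone at 2 µM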). A digest of the protocol: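 Ratiometric blue/green fluorescence (405 nm excitation; 460 and 530 nm emission) from CCF4-loaded HEK293 reporter cells serves as signal. Exposure to test compounds lasts 16 h at 37 C in medium containing 1% charcoal/dextran-treated serum.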
Background: qHTS replaces the single test concentration by a dilution series.

In experiment [2] the target is Vitamin D3 receptor (Homo sapiens) (UniProt P11473). The experiment is described as follows: qHTS assay for small molecule antagonists of vitamin D receptor signaling (AID 588541; calls by dose curve;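 note: receptor activated by calcitriol during compound treatment; series mostly up to about 77 µM; % is set by controls: 0 for no effect and ±100 for the full control effect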). In short, it runs like this: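 VDR-UAS-bla HEK293T cells (2000/well, 2% charcoal-stripped FBS) were treated with titrated compounds plus 1-alpha,25-dihydroxyvitamin D3 (50 nM or 3 nM final) for 16 h at 37 C. CCF4 beta-lactamase fluorescence was read; Hill fits gave IC50.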

The target is the same in experiment [3]. The experiment is described as follows: qHTS assay for small molecule agonists of vitamin D receptor signaling (AID 588543; calls by dose curve;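 note: 0% = DMSO basal and 100% = reference agonist control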). A digest of the protocol:
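qHTS in agonist mode: compound titrations stimulate a VDR-driven β-lactamase reporter in HEK293T cells over 16 h at 37 °C. Response normalized to 50 nM 1α,25-dihydroxyvitamin D3 = 100%, DMSO = 0%; Hill fitting gives EC50 and maximal response.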

Experiment [4] is described as follows: qHTS assay for small molecule agonists of retinoid X receptor alpha signaling (AID 588544; calls by dose curve;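 for activation: 0% = DMSO basal wells and 100% = reference agonist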). Conditions: HEK293T RXRa-UAS-bla, beta-lactamase reporter, 18 h; 530 nm emission.
Experiment [5] deals with Retinoic acid receptor RXR-alpha (Homo sapiens) (UniProt P19793). The description is as above.
Experiment [6] can be described thus: qHTS assay for small molecule antagonists of retinoid X receptor alpha signaling (AID 588546; active = well fitted inhibition curve with a large enough effect in the signal ratio, with a control signal flat, not every such curve was filed as active; the % refers to the signal ratio;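 note: cells stimulated with 9-cis-retinoic acid as agonist; % is set by controls: 0 for no effect and ±100 for the full control effect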). Conditions: HEK293T RXRa-UAS-bla, beta-lactamase ratio, antagonist mode; measured here: W530 green channel, cytotoxicity proxy. A digest of the protocol: (§1)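 Beta-lactamase reporter inhibition, read as CCF4 fluorescence ratio (ex 405, em 460/530 nm) after 2 h at RT. HEK293T UAS-bla cells, 2500/well, were stimulated with 9-cis-RA at 500 or 100 nM final alongside test compound for 18 h at 37 C.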

Experiment [7] deals with Retinoic acid receptor RXR-alpha (Homo sapiens) (UniProt P19793). Described as above. Conditions: HEK293T RXRa-UAS-bla, beta-lactamase ratio, antagonist mode. In short, it runs like this: as §1
The target in experiment [8] is Thyroid hormone receptor beta (Homo sapiens) (UniProt P10828). The experiment is described as follows: qHTS assay for small molecule antagonists of thyroid hormone receptor beta signaling (AID 588547; active = well fitted inhibition curve with a large enough effect in the signal ratio, with a control signal flat, not every such curve was filed as active; the % refers to the signal ratio;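 note: cells stimulated with 0.4 nM T3 agonist during compound exposure; series mostly up to about 77 µM; % is set by controls: 0 for no effect and ±100 for the full control effect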). To be noted: TR-UAS-bla HEK293, beta-lactamase ratio, antagonist mode, 18 h. A digest of the protocol: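 TR-UAS-bla GripTite HEK293 cells in 2% charcoal/dextran FBS medium were preincubated 4 h at 37 C, given compound (0.59 nM to 92 uM) plus 0.4 nM T3 (final) for 18 h, then CCF4 for 2 h at RT; Hill fit gave IC50.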

Experiment [9] has as its target Voltage-gated inwardly rectifying potassium channel KCNH2 (Homo sapiens) (UniProt Q12809). The experiment is described as follows: qHTS Assay for Small Molecule Inhibitors of the Human hERG Channel Activity (AID 588834).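 Note: top concentration of the series differs between compounds; % is set by controls: 0 for no effect and ±100 for the full control effect; lower thallium flux fluorescence means stronger hERG block; nearly all actives have a fitted effect of over 50% in size.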 A digest of the protocol:
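Measured: FluxOR fluorescence after thallium stimulation in U2OS cells transduced with hERG by baculovirus. Compounds pre-incubated around 10 min; medium Opti-MEM with 2% FCS. AC50 from Hill equation.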

Experiment [10] in a line: qHTS assay for small molecule activators of the p53 signaling pathway (AID 651743; active = well fitted activation curve with a large enough effect in the signal ratio, not every such curve was filed as active; the % refers to the signal ratio; note: series mostly up to about 92 µM; % of control where 0% means no effect). Conditions: HCT-116 p53RE-bla, beta-lactamase FRET ratio, 16 h; activation: stronger effect = higher value. In short, it runs like this:
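Cell-based beta-lactamase reporter (p53 response elements, HCT-116 background). After a 5-hour preincubation, cells received compound for 16 hours at 37 C; substrate development ran 2 hours at room temperature.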

Experiment [11] can be described thus: qHTS assay for small molecule activators of the nuclear factor-kappa B (NF-kB) signaling pathway (AID 651749; active = well fitted activation curve with a large enough effect in the signal ratio; the % refers to the signal ratio; note: series mostly up to about 77 µM; % of control where 0% means no effect). Conditions: NF-kB-bla ME-180 cells, beta-lactamase FRET ratio, 16 h; activation: stronger effect = higher value. A digest of the protocol: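 Screening used 2,000 ME-180 reporter cells per well exposed to pinned compound (23 nL) or DMSO; after 16 hr at 37C, beta-lactamase expression under NF-kB control was assessed through FRET.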

The target in experiment [12] is Tumor necrosis factor (Homo sapiens) (UniProt P01375). Kind of experiment: qHTS assay to identify small molecules that stimulate Tumor Necrosis Factor-alpha (TNF-alpha) secretion (AID 651757; active = well fitted curve in the direction sought with a large enough effect in the signal ratio; the % refers to the signal ratio; note: 0% is about no effect). A digest of the protocol:
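THP-1 cells (3000/well) exposed to compounds 17 hrs at 37 C. Secreted TNF-alpha detected by HTRF with cryptate- and XL665-labeled anti-TNF-alpha antibodies after 3 hr at room temperature.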

Experiment [13] can be described thus: qHTS assay for environmental chemicals that activate the Aryl hydrocarbon Receptor (AhR) signaling pathway (AID 651777). Note: % of control where 0% means no effect; nearly all actives have a fitted effect of over 15% in size. Conditions: 1A2-DRE human hepatoma cells, luciferase, 24 h; activation: stronger effect = higher value. In short, it runs like this: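 Quantitative HTS in stably transfected human liver-derived cells whose luciferase gene sits downstream of the CYP1A2 promoter and dioxin response element. After 24 hr exposure at 37 C, One-Glo luminescence was measured.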

Experiment [14] deals with Peroxisome proliferator-activated receptor alpha (Homo sapiens) (UniProt Q07869). The experiment is described as follows: qHTS assay for small molecule agonists of the peroxisome proliferator-activated receptor alpha (PPARalpha) signaling pathway (AID 651778). Note: % of control where 0% means no effect. To be noted: PathHunter PPARalpha complementation, chemiluminescence, 6 h; stronger effect = higher value. In short, it runs like this:
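Cells plated at 2,000/well and held overnight at 37 C, 5% CO2, then compound added by pin tool for 6 hr; after PathHunter detection reagent and 60 min at room temperature, chemiluminescence from enzyme complementation was read.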

The target in experiment [15] is Nuclear receptor ROR-gamma (Homo sapiens) (UniProt P51449). Kind of experiment: qHTS assay for small molecule antagonists of the retinoid-related orphan receptor gamma (ROR-gamma) signaling pathway (AID 651802).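 Note: luciferase reporter luminescence driven by ROR response element; series mostly up to about 92 µM; % is set by controls: 0 for no effect and ±100 for the full control effect; nearly all actives have a fitted effect of over 60% in size.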 A digest of the protocol: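 CHO cells with TET-inducible ROR-gamma and RORE-luciferase reporter, dosed then doxycycline-induced. After 16 h at 37C, One-Glo luminescence read; decreased signal indicates antagonism.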

Experiment [16] can be described thus: qHTS assay for small molecule agonists of the antioxidant response element (ARE) signaling pathway measured by Nrf2-dependant transcriptional activity (AID 720636; active = well fitted curve in the direction sought with a large enough effect in the repeat runs; an effect the other way counts as inactive or inconclusive; note: % of control where 0% means no effect). In short, it runs like this: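 Quantitative HTS format in HepG2 cells stably expressing an ARE-luciferase reporter; 16 hr compound treatment at 37 C, luciferase signal detected with ONE-Glo.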
The nature of experiment [17]: qHTS assay for small molecule antagonists of the retinoid-related orphan receptor gamma (ROR-gamma) signaling pathway - cell viability counter screen (AID 720652; active = well fitted curve in the direction sought with a large enough effect in the repeat runs; an effect the other way counts as inactive or inconclusive;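 note: series mostly up to about 92 µM; compound exposure lasted 16 hr before ATP read; % is set by controls: 0 for no effect and ±100 for the full control effect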). A digest of the protocol: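 CHO cells carrying TET-inducible ROR and RORE-luciferase reporter, plated 5 hr, then dosed with compound plus doxycycline. After 16 hr at 37 C, viability read as intracellular ATP by CellTiter-Glo luminescence.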

The nature of experiment [18]: qHTS assay for small molecule agonists of the antioxidant response element (ARE) signaling pathway measured by Nrf2-dependant transcriptional activity - cell viability counter screen (AID 720653; active = well fitted curve in the direction sought with a large enough effect in the repeat runs; an effect the other way counts as inactive or inconclusive; note: % is set by controls: 0 for no effect and ±100 for the full control effect). Conditions: ARE-bla HepG2 viability, CellTiter-Glo ATP luminescence, 16 h; stronger effect = lower value. In short, it runs like this:
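ARE-bla HepG2 cells (2,000/well) rested 5 hrs at 37C/5% CO2, then exposed to compounds in DMSO for 16 hrs. Viability was read in the same wells as intracellular ATP by luminescence, 30 min at room temperature after reagent addition.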

Experiment [19] in a line: qHTS assay for cell viability of HEK293 cells (AID 743288). Note: % is set by controls: 0 for no effect and ±100 for the full control effect; nearly all actives have a fitted effect of over 50% in size. To be noted: ATP luminescence (CellTiter-Glo), 18 h; max response: stronger effect = lower value. In short, it runs like this: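 The Tox21 protocol used parental HEK293 cells treated for 18 h at 37 C with compounds delivered by pintool; ATP-coupled luminescence after 30 min at room temperature gave viability.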
Experiment [20] in a line: qHTS assay for cell viability of the p53RE-bla HCT-116 cell line (AID 743292). Note: % is set by controls: 0 for no effect and ±100 for the full control effect; nearly all actives have a fitted effect of over 55% in size. In short, it runs like this:
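Viability of compound-treated p53RE-bla HCT-116 cells is taken from ATP-dependent luciferase luminescence. Treatment lasts 16 h at 37 C after a 5 h settling period; detection follows 30 min at room temperature.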

The target of experiment [21] is Nuclear receptor subfamily 1 group I member 2 (Rattus norvegicus) (UniProt Q9R1A7). Kind of experiment: qHTS assay for small molecule activators of the rat pregnane X receptor (rPXR) signaling pathway (AID 651751; call rule not given here; note: 0% is about no effect). Conditions: rPXR reporter cells, luciferase (One-Glo), 24 h.
Experiment [22] can be described thus: qHTS assay for small molecule activators of the human pregnane X receptor (PXR) signaling pathway (AID 720659; call rule not given here; note: 0% is about no effect).

Where “and” joins values, the source holds several entries; their conditions need not be identical. Identical values can stand only once. Inconclusive results are not listed. Calls of active or inactive are those of the source. Unless noted, calls come from the whole dose curve; as a rule, active = well fitted curve in the direction sought with a large enough effect; inconclusive = small, poorly fitted or top-dose-only effect, or another doubt; inactive = no such curve, though single readings can be large; an effect the other way counts as inactive or inconclusive.

Chain of Retinoic acid receptor RXR-alpha (Homo sapiens) (P19793 whole entry, looked up): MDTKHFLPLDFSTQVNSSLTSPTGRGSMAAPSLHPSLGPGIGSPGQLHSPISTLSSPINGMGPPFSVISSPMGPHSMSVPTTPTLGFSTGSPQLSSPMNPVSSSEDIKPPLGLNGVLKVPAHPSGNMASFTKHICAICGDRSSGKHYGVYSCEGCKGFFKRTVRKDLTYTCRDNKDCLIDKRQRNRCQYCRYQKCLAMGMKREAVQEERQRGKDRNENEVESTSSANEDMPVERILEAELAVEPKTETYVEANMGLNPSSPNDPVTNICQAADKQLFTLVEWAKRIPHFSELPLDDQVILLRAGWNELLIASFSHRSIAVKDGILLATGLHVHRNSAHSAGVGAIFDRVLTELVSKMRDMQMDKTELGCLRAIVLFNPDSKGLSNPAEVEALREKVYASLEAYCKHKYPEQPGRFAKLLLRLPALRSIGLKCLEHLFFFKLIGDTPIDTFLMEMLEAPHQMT
Chain of Vitamin D3 receptor (Homo sapiens) (P11473 whole entry, looked up): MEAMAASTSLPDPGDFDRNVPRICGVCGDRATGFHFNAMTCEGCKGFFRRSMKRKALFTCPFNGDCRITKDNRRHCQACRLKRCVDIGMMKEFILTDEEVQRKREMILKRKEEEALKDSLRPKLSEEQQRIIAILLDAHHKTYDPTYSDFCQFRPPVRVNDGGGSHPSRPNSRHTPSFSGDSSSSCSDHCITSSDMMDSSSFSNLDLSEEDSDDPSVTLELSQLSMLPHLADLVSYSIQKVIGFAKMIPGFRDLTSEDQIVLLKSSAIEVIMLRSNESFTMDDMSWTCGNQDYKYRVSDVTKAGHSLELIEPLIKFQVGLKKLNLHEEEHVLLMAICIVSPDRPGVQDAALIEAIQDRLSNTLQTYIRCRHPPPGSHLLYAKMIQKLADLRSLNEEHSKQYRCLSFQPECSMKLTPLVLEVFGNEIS
Chain of Peroxisome proliferator-activated receptor alpha (Homo sapiens) (Q07869 whole entry, looked up): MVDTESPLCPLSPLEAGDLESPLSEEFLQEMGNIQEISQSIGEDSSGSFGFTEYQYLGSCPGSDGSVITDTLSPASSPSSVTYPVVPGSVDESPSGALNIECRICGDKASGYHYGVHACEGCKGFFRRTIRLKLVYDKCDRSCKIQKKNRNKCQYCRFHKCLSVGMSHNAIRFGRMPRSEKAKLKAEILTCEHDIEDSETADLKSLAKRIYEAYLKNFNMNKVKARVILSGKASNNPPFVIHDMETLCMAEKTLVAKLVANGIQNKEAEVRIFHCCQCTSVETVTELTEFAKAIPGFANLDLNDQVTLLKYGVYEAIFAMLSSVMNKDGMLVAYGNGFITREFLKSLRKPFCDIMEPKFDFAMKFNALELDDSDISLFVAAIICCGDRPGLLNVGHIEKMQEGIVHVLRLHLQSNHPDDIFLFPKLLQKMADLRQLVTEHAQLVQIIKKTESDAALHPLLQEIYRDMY
Chain of Nuclear receptor subfamily 1 group I member 2 (Rattus norvegicus) (Q9R1A7 whole entry, looked up): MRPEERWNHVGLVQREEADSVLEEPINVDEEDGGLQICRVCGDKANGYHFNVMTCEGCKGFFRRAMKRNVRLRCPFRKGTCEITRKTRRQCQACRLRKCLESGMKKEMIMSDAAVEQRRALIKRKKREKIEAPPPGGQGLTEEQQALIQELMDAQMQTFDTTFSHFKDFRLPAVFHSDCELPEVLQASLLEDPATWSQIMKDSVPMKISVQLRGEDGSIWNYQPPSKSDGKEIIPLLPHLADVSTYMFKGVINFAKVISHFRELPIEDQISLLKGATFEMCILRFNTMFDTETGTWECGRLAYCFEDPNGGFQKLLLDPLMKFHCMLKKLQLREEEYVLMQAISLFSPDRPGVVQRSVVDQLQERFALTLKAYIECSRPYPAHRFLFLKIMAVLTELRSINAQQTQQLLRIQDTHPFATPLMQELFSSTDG
Chain of Peroxisome proliferator-activated receptor gamma (Homo sapiens) (P37231 whole entry, looked up): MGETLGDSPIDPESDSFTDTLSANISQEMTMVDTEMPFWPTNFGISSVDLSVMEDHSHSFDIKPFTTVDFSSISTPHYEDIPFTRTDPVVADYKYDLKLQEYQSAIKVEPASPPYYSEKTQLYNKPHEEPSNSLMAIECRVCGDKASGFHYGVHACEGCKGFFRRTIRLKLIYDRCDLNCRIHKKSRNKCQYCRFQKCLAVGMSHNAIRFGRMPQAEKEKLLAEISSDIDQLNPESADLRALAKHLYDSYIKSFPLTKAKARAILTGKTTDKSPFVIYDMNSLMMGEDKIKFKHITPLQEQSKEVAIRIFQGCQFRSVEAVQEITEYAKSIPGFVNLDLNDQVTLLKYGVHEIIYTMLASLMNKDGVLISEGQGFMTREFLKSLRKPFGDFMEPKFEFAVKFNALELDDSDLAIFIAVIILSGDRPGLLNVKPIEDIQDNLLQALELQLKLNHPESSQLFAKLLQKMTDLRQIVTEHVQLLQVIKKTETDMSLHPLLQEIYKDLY
Chain of Thyroid hormone receptor beta (Homo sapiens) (P10828 whole entry, looked up): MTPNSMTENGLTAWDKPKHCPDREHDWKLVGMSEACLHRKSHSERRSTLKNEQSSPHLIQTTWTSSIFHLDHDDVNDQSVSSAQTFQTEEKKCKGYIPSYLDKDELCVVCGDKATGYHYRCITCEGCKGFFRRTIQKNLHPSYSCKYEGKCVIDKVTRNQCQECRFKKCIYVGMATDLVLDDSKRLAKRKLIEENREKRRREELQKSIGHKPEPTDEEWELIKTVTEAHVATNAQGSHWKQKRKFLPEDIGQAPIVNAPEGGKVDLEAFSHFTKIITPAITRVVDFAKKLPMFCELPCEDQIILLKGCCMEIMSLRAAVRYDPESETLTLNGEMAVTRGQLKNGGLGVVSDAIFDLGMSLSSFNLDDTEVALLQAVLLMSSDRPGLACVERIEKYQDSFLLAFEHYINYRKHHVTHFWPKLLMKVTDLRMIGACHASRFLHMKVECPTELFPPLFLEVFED
Chain of Tumor necrosis factor (Homo sapiens) (P01375 whole entry, looked up): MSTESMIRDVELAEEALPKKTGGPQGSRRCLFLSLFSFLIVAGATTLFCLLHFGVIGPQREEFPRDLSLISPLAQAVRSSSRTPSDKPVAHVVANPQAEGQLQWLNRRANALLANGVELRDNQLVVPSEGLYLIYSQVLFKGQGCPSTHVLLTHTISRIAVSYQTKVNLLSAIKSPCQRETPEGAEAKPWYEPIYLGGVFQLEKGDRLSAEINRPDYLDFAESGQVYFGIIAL
Chain of Nuclear receptor ROR-gamma (Homo sapiens) (P51449 whole entry, looked up): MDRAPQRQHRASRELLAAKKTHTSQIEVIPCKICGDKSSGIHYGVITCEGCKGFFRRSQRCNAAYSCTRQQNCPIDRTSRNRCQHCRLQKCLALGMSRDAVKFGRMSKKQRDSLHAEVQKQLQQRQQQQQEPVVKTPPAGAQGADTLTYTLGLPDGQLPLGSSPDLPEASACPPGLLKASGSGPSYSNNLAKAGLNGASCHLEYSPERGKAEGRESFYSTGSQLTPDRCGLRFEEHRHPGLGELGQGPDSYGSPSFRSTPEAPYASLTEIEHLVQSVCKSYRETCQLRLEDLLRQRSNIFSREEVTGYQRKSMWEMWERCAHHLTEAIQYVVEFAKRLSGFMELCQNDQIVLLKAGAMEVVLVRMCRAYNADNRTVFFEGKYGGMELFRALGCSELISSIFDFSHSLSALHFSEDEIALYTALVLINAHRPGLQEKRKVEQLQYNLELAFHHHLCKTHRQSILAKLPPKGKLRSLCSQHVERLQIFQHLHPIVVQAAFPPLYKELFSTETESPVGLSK
Chain of Voltage-gated inwardly rectifying potassium channel KCNH2 (Homo sapiens) (Q12809 whole entry, looked up): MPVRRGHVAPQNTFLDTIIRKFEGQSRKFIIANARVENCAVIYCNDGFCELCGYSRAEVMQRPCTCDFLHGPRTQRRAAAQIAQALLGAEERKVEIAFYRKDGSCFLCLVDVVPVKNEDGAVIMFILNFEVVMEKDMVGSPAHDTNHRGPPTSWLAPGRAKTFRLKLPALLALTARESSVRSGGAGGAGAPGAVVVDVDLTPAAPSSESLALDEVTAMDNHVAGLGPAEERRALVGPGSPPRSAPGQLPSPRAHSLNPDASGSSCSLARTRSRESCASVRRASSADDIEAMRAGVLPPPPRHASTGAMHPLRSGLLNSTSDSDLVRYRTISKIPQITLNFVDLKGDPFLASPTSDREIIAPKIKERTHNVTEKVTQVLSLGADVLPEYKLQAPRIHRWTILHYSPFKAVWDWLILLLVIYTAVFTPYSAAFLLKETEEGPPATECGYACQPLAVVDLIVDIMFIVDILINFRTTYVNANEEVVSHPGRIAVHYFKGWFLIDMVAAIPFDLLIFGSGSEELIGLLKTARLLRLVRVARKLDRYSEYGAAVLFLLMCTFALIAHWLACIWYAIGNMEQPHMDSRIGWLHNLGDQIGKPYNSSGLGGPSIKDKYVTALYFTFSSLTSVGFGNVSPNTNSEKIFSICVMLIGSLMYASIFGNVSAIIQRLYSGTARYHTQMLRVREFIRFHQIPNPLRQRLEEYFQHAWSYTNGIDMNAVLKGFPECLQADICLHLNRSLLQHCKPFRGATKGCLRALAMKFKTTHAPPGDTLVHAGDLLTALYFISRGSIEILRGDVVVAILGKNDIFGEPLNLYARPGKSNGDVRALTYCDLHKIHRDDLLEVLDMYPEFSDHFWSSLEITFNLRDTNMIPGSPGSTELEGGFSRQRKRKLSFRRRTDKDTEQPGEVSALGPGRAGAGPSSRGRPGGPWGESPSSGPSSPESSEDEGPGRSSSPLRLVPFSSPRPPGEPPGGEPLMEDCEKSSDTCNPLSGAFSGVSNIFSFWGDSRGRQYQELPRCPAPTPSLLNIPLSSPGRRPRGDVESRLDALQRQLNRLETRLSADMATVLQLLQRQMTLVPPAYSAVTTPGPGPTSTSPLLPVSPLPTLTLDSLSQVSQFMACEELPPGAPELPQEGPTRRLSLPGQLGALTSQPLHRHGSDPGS

Turning to `Brc1ccccc1`, the call in experiment [1], in [2], in experiment [3], in experiment [12], in [16] and in experiment [22] was inactive. Further, the max response was -12.9% and -10.7% in experiment [4]; -12.3% and -4.99% in experiment [6]; -1.11% (inactive) and -6.34% (inactive) in [7]; -0.353% (inactive) and -0.0548% (inactive) in experiment [14]; -10.2% (inactive) and 1.06% (inactive) in experiment [18]; 3.06% (inactive) and -4.67% (inactive) in [19]. The max response in [21] was 0.981% (inactive) and 1.34% (inactive). Besides, the Potency entry in [5], in experiment [9], in experiment [15], in [17] and in experiment [20] was “inactive” each time. Moreover, the activity change % (negative = inhibition) in [8] is -13.6% (inactive) and -17.2% (inactive). The activation was -1.82% (inactive) and -1.95% (inactive) in [10]; 1.07% (inactive) and -1.27% (inactive) in experiment [11]; -1.29% (inactive) and 1.99% (inactive) in experiment [13].
